Our source for the growth values is PubChem BioAssay (NCI).

Each structure is given as a SMILES string. The panel holds about 83,000 compounds, 20% with a hit somewhere; the sample as a whole holds those more often.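 96-well plates, one dose, 48 hours. Percent growth reported; active if below 10.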 Activity calls are given as the source filed them.

The assay concerns HL-60(TB) leukemia. Nature of the assay: NCI-60 one-dose screen, 48 h (100 = growth as untreated, 0 = no growth, -100 = all killed). The conditions noted are these: 10 µM unless noted.
For the compound `CNC1=CC(=O)c2c(C(=O)OC)c(C)[n+]([O-])c(C)c2C1=O`, the growth is 29% (inactive).

As to `COc1ccc(Sc2[nH]c(C=O)c3ccccc23)cc1`, the growth is 14.7% (inactive). For `O=C(N/N=C/c1ccccc1Cl)C(=O)Nc1cccc(C(F)(F)F)c1` the value was 106% (inactive). For `O=C1C2C(c3cccs3)C=C(c3ccc(Cl)cc3)N2C(=S)N1c1ccccc1` (stereo not given) the value was 99.8% (inactive); for `Cc1ccc(C)c2c1CCC2C(C)C` (stereo not given), 108% (inactive). For the compound `O=C(N/N=C/c1c(Cl)cccc1Cl)c1ccccc1Nc1ccnc(C(F)(F)F)c1`, the growth is 96.5% (inactive). For `COc1ccc(/C=C/C(=O)c2ccc(-n3cc(CN4CCN(c5cc6c(cc5F)c(=O)c(C(=O)O)cn6C5CC5)CC4)nn3)cc2)cc1OC` the value was 45.1% (inactive). The figure for `O=C(Nc1ccc(F)cc1)c1ccc(C(=O)Nc2ccc(F)cc2)cc1` is 107% (inactive).

Regarding `CCN1CCN(c2nc(NNC(=O)c3cccc(OC)c3)nc(N3CCN(C(c4ccccc4)c4ccccc4)CC3)n2)CC1`, the growth was 28.4% (inactive). For `CC(C)C1=NOC(=O)C1=Cc1cn(-c2ccccc2)nc1-c1ccc(F)cc1` the value was -34.9% (active); for `O=C(/C=C/C12c3ccccc3C(c3ccccc31)C1C(=O)NC(=O)C12)c1ccccc1` (stereo not given), 9.79% (active). For the compound `CN1CCN(Cc2ccc(NC(=O)c3cncc(C#Cc4cnc(N)c5ccc(C#N)cc45)c3)cc2C(F)(F)F)CC1`, the growth is -17% (active).

As to `CC(C)OCC(CCl)OC(=O)Nc1ccccc1` (stereo not given), the growth was 97.3% (inactive).

Take `O=C1C(=O)c2ccccc2C(O)=C1CCCc1ccc(C2CCCCC2)cc1`: the growth is 30.6% (inactive). As for `Cc1ccc(S(=O)(=O)NCCCNc2cc(-c3cn(C(C)(C)C)nc3-c3cccc(O)c3)ccn2)cc1`, the growth is 66.6% (inactive). For `CCOC(=O)c1cnn2c(-c3ccc(Cl)cc3)nc(NCc3ccccc3)nc12` the value was 82.7% (inactive); for `N#CC1=C(N)Oc2c(sc3c(Br)cccc23)C1c1ccc(Br)cc1` (stereo not given), 6.12% (active). `CCOC(=O)c1c2c(c(C)n1Cc1ccc(OC)cc1)-c1nc(N)ncc1CC2`: the growth is 68.8% (inactive). For `COC1=CC=CC2(OC)C3(O)CCCc4cccc(c43)N3C(=O)COC132` (stereo not given) the value was 98.6% (inactive); for `CC(=O)NC(CCc1ccc(Cl)c(Cl)c1)c1cccc(O)c(=O)c1` (stereo not given), -16.5% (active); for `O=C1C(Cl)=C(Nc2cccc3ccccc23)C(=O)c2ccccc21`, 71.1% (inactive). As for `CCCCCCNc1nc(NCCCCCC)c2[nH]c(NCCCCCC)nc2n1`, the growth was -60.2% (active). Consider `S=C=Nc1ccc(N2CCOCC2)cc1`, for which the growth was 103% (inactive). The figure for `C[C@]12CC[C@H]3[C@@H](CC[C@H]4C[C@@H](O)CC[C@@]43C)[C@@H]1CC(=O)C2` is 83% (inactive).

Take `CC(C)(C)OC(=O)N1CCc2c(sc3ncnc(N/N=C/c4ccc(Br)cc4)c23)C1`: the growth was 83.1% (inactive). The figure for `O=C(NCc1ccccc1)C(Cl)Cl` is 95.9% (inactive).

For `CCCOC(=O)N[C@H]1CCc2cc(OC)c(OC)c(OC)c2-c2ccc(SC)c(=O)cc21`, the growth was -39.7% (active). The figure for `O=C1/C(=C\c2cccn2Cc2ccc(F)cc2)c2ccccc2N1c1c(Cl)cccc1Cl` is 96.5% (inactive); for `Nc1ccc(-c2cc3c(Nc4ccc(Oc5cccc(C(F)(F)F)c5)c(Cl)c4)ncnc3s2)cc1` it is 54.9% (inactive); for `CC(C)NS(=O)(=O)c1cccc(-c2ccc3c(=O)n(CCCN)c4c(c3c2)C(=O)c2ccccc2-4)c1` it is 125% (inactive). For `O=C(Nc1ccc(NC(=O)c2cc(=O)[nH]c3ccccc23)cc1)Nc1cccc(Cl)c1` the value was 78.7% (inactive); for `COc1ccc(NC(=O)c2sc3nc(C)c(C(O)c4ccc(OC)cc4)cc3c2N)cc1` (stereo not given), -59.5% (active); for `N#Cc1cnc2ccc(NCc3cnc[nH]3)cc2c1Nc1ccc(F)c(Cl)c1`, 79.4% (inactive). As to `CCCCCc1cc[n+](CC(=O)c2ccc(Cl)cc2)cc1`, the growth was 94% (inactive). The figure for `COc1cc(N2CCC(N3CCN(C)CC3)CC2)ccc1Nc1ncnc(Nc2ccccc2S(=O)(=O)C(C)C)n1` is 102% (inactive); for `O=C1c2cccc3cc([N+](=O)[O-])cc(c23)C(=O)N1CCN1CCCC1` it is -54.1% (active); for `O=C1C=CC(n2cc(F)c(=O)[nH]c2=O)O1` (stereo not given) it is 45.3% (inactive). For `CC1=C(NCCN2CCCC2)C(=O)c2c(OCc3ccc(C(F)(F)F)cc3)cccc2C1=O` the value was -20.6% (active); for `Cc1ccccc1-c1cc(Cc2ccc(F)cc2)c(=O)[nH]n1`, 54.2% (inactive). The figure for `O=C1OCC2=C1C(c1cccc(C(F)(F)F)c1)c1cc3c(cc1N2CCO)OCCO3` (stereo not given) is -29.5% (active).
